Results filed as inconclusive are left out. Active and inactive are the calls of the source. How the source made its calls, unless noted: active means hit-call score of the fitted dose curve at least 0.9, where 1 is the maximum; inactive means score below 0.9.
Assays:
IYD (gene 389434) = test: CCTE_GLTED_hIYD: CCTE's human Iodotyrosine Deiodinase (xIYD) Inhibition Assay, Great Lakes Toxicology and Ecology Division (GLTED) Lab (AID 2284317; active means hit-call score of the fitted dose curve at least 0.9, where 1 is the maximum;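 further: cell-free human IYD enzyme made in baculovirus insect cells; iodide freed from monoiodotyrosine measured by cerium arsenite color change at 420 nm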)
Method in brief: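 Human IYD expressed in a baculovirus-insect cell system was incubated 3 h with monoiodotyrosine and test chemical. Released iodide, separated on Dowex columns, was quantified by the Sandell-Kolthoff reaction at 420 nm; plates were normalized to MNT and DMSO/NaOH controls.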

[1] = IUF_NPC2a_radial_glia_migration_120hr: Leibniz Research Institute for Environmental Medicine (IUF) 120-hour Neural Progenitor Cell Migration Assay for Radial Glia Migration (NPC2a) (AID 2284298)
Method in brief: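 In this multiplexed test, fetal hNPC spheres migrate radially on poly-D-lysine/laminin in N2 medium (37C, 5% CO2, pH 7.2-7.6) under continuous compound exposure over five days. Migration is scored at 120 h from automated Hoechst nuclear imaging.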

[2] = IUF_NPC2a_radial_glia_migration_72hr: Leibniz Research Institute for Environmental Medicine (IUF) 72-hour Neural Progenitor Cell Migration Assay for Radial Glia Migration (NPC2a) (AID 2284299)
Method in brief: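 Human fetal cortex (GW 16-19) neural progenitor spheres, 0.3 mm, plated on poly-D-lysine/laminin in N2 differentiation medium with compound from day 0. Radial glia migration distance (um, sphere core edge to migration edge) measured manually in four directions on 72 h brightfield images; well mean used.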

[3] = IUF_NPC2b_neuronal_migration_120hr: Leibniz Research Institute for Environmental Medicine (IUF) 120-hour Neural Progenitor Cell Migration Assay for Neuron Migration (NPC2b) (AID 2284300)
Method in brief: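 Neurons identified by TUBB3 immunostaining and Hoechst nuclei; migration distance measured automatically on fixed wells at 120 h, normalized to glia migration. Exposure spanned five days of differentiation in N2 medium, seven test concentrations.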

[4] = IUF_NPC3_neuronal_differentiation_120hr: Leibniz Research Institute for Environmental Medicine (IUF) 120-hour Neuronal Differentiation Assay (NPC3) (AID 2284301)
Method in brief: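 Single 0.3 mm neurospheres from human fetal cortex were plated in differentiation medium containing test compound. Medium was half-replaced on day 3. After 120 h cells were fixed, immunostained and imaged, and neuronal fraction was scored against DMSO control.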

[5] = IUF_NPC4_neurite_length_120hr: Leibniz Research Institute for Environmental Medicine (IUF) 120-hour Neuronal Morphology Assay for Neurite Length (NPC4) (AID 2284302)
Method in brief: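 Read-out is mean neurite length in µm of TUBB3-positive neurons, skeletonized from high-content fluorescence images after 120 h. Single 0.3 mm primary human neural progenitor spheres differentiated on poly-D-lysine/laminin under continuous compound exposure; DMSO was baseline.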

[6] = IUF_NPC5_oligodendrocyte_differentiation_120hr: Leibniz Research Institute for Environmental Medicine (IUF) 120-hour Oligodendrocyte Differentiation Assay (NPC5) (AID 2284304; active means hit-call score of the fitted dose curve at least 0.9, where 1 is the maximum;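 further: primary human fetal neural progenitor spheres plated to migrate and differentiate; share of O4-positive cells among Hoechst nuclei found by CNN image analysis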)
Method in brief: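 Human primary NPC neurospheres migrating and differentiating on laminin for 120 h under continuous compound exposure (serial dilution, solvent control). Endpoint: percent O4+ oligodendrocytes among Hoechst nuclei, detected by CNN image analysis, with DMSO as negative control.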

[7] = IUF_NPC4_neurite_area_120hr: Leibniz Research Institute for Environmental Medicine (IUF) 120-hour Neuronal Morphology Assay for Neurite Area (NPC4) (AID 2284305; active means hit-call score of the fitted dose curve at least 0.9, where 1 is the maximum)
Method in brief: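 Neurite area is read out as the mean pixel area, excluding nuclei, of skeletonized TUBB3-positive neurons imaged after 120 h. Primary human neural progenitor spheres differentiated on poly-D-lysine/laminin with compound present from day 0. Activity was referenced to DMSO controls.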

[8] = IUF_NPC2-5_cytotoxicity_120hr: Cytotoxicity Assessment at 120 hours in the Leibniz Research Institute for Environmental Medicine (IUF) Neural Progenitor Cell Migration and Differentiation Assay (NPC2-5) (AID 2284307; active means hit-call score of the fitted dose curve at least 0.9, where 1 is the maximum;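 on AC50: LDH released into supernatant as membrane damage marker via resorufin fluorescence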)
Method in brief: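 Fluorescence (RFU) from LDH-driven resazurin reduction in medium supernatants measured loss of membrane integrity after 120 h of compound exposure of differentiating primary human neural progenitor spheres on an extracellular matrix.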

[9] = IUF_NPC2-5_cell_number_120hr: Cell Number Assessment at 120 hours in the Leibniz Research Institute for Environmental Medicine (IUF) Neural Progenitor Cell Migration and Differentiation Assay (NPC2-5) (AID 2284308);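 further: count of Hoechst-stained nuclei in migration zone around plated human neural progenitor spheres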
Method in brief: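 Cell number is taken as all Hoechst-positive nuclei detected in the area into which cells migrate out of the sphere, scored at 120 h and referenced to DMSO solvent control, which was kept at no more than 0.1%.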

[10] = IUF_NPC2-5_viability_120hr: Viability Assessment at 120 hours in the Leibniz Research Institute for Environmental Medicine (IUF) Neural Progenitor Cell Migration and Differentiation Assay (NPC2-5) (AID 2284312)
Method in brief: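 Alamar blue resorufin fluorescence read after 5 days of differentiation, with compound present from day 0 and replenished at day 3. Primary hNPC spheres on laminin-coated plates, 37C; seven concentrations plus solvent control, fitted against DMSO.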

[11] = CCTE_Mundy_HCI_iCellGluta_NOG_NeuriteLength: CCTE's Neurite Outgrowth Assay in iCellGluta cells for Neurite Length, Mundy Lab (AID 2284318; active means hit-call score of the fitted dose curve at least 0.9, where 1 is the maximum)
Method in brief: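 Automated high-content imaging of betaIII-tubulin (Alexa Fluor-488) and Hoechst-stained cells gave neurite length, normalized to the DMSO baseline.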

[12] = CCTE_Deisenroth_5AR_NBTE_donor: CCTE's 5alpha-reductase NanoBRET Target Engagement Assay […], Deisenroth Lab (AID 2284319); details: actives raise or lower the signal
Method in brief: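 HEK293T cells were reverse transfected with an SRD5A2-NanoLuc vector for 20 h, exposed to test chemical (8 points, 10 nM - 29.9 uM) for 3 h, then testosterone tracer for 2 h more. Donor luminescence (460 nm) was read; bidirectional fit versus DMSO.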

[13] = CCTE_Deisenroth_5AR_NBTE_acceptor: CCTE's 5alpha-reductase NanoBRET Target Engagement Assay - Autofluorescence Screen, Deisenroth Lab (AID 2284321); details: actives raise or lower the signal;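 further: compound fluorescence in the acceptor channel under 460 nm excitation flags autofluorescence artifacts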
Method in brief: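 Chemicals diluted to a nominal 100 uM in DMSO were scanned at 460 nm excitation. Samples were read in three independent runs (n=3). Gain or loss of acceptor signal was fitted relative to DMSO.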

SRD5A2 (gene 6716) = test: CCTE_Deisenroth_5AR_NBTE_ratio: CCTE's 5alpha-reductase NanoBRET Target Engagement Assay - Ratio, Deisenroth Lab (AID 2284322); details: actives raise or lower the signal
Method in brief: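 Reverse-transfect HEK293T with pNLF1-C-SRD5A2, express 20 h. Pre-incubate cells with chemical 3 h (8-point series, 10 nM - 29.9 uM, duplicate). Add testosterone tracer, 2 h more. Add substrate/inhibitor, read donor and acceptor emission.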

[14] = VALA_TUBIPS_Agonist_TubuleLength: VALA Sciences human iPS-derived Endothelial Tubule Formation (TUBIPS) Agonism Assay (AID 2284311; active means hit-call score of the fitted dose curve at least 0.9, where 1 is the maximum)
Method in brief: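 Human iPS-derived endothelial cells were exposed to compound for 72 h. Tubule formation was imaged by high-content fluorescence and scored as gain of signal relative to DMSO vehicle (agonist mode).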

[15] = VALA_TUBIPS_Antagonist_TubuleLength: VALA Sciences human iPS-derived Endothelial Tubule Formation (TUBIPS) Antagonist Assay (AID 2284313; active means hit-call score of the fitted dose curve at least 0.9, where 1 is the maximum)
Method in brief: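 Cells grown 3 days with 10 ng/ml VEGF, then exposed to compounds in VEGF medium for another 3 days. After fixation, nuclear stain and CD31 immunofluorescence imaging gave mean total tubule length against 0.1% DMSO; suramin (100 uM) inhibition control.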

[16] = VALA_MIGHUV2_Bcatenin: VALA Sciences human Umbilical Vein Endothelial Cell Migration (MIGHUV) Assay, Nuclear Translocation of beta-Catenin after Recovery (AID 2284315; active means hit-call score of the fitted dose curve at least 0.9, where 1 is the maximum)
Method in brief: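 HUVEC (4000 cells/well) scratch-wounded, dosed within 30 min over 6 concentrations in triplicate, recovered 24 h. After fixation, Hoechst and anti-beta-catenin immunofluorescence imaged for nuclear CTNB. Gain of signal versus 0.1% DMSO.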

[17] = VALA_TUBHUV_Agonist_CellCount: Viability Assessment in the VALA Sciences human Umbilical Vein Endothelial Tubule Formation (TUBHUV) Agonism Assay (AID 2284309; active means hit-call score of the fitted dose curve at least 0.9, where 1 is the maximum)
Method in brief: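 HUVEC co-cultured 1:3 with HDF for 3 days in 10 ng/ml VEGF, then compounds added in VEGF medium for a further 3 days (72 h). Nuclear-stain/CD31 imaging cell count. Positive-direction fit versus 0.1% DMSO vehicle.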

[18] = VALA_MIGHUV2_WoundArea: VALA Sciences human Umbilical Vein Endothelial Cell Migration (MIGHUV) Assay, Area of Scratch Wound after Recovery (AID 2284316; active means hit-call score of the fitted dose curve at least 0.9, where 1 is the maximum)
Method in brief: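 HUVEC seeded at 9000 cells/well, scratched after 24 h; test chemical added within 30 min, 6-point concentration response in triplicate (0.1% DMSO vehicle). After 24 h wound recovery, cells fixed and Hoechst-stained nuclei in wound area imaged; Cytochalasin D reference control.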

Measured: AC50

N#Cc1cc(Br)c(O)c(Br)c1
inactive: IYD (gene 389434)

CCOc1cc(Oc2ccc(C(F)(F)F)cc2Cl)ccc1[N+](=O)[O-]
inactive: [1] | [2] | [3] | [4] | [5] | [7] | [8] | [9] | [10]
active: [6] 5.26 µM | [11] 73.7 µM

Oc1ccccc1-c1ccccc1
inactive: IYD (gene 389434) | [12] | [13]
active: SRD5A2 (gene 6716) 31.5 µM

N#Cc1nn(-c2c(Cl)cc(C(F)(F)F)cc2Cl)c(N)c1S(=O)C(F)(F)F (stereo not given)
active: [1] 18.8 µM | [5] 13.5 µM | [6] 1.99 µM | [7] 14.3 µM | [9] 14.2 µM
not listed: IYD (gene 389434) | [12] | [13] | SRD5A2 (gene 6716) | [17] | [18]
inactive: all other assays above

C=CCC1=C(C)[C@@H](OC(=O)[C@@H]2[C@@H](C=C(C)C)C2(C)C)CC1=O
active: [11] 5.87 µM

CCCCC(CC)COC(=O)c1ccccc1C(=O)OCC(CC)CCCC (stereo not given)
active: [11] 36.1 µM
inactive: [1] | [2] | [3] | [4] | [5] | [6] | [8] | [9] | [10]

CCCCNC(=O)n1c(NC(=O)OC)nc2ccccc21
inactive: [11]

COP(N)(=O)SC (stereo not given)
inactive: [1] | [2] | [3] | [4] | [5] | [6] | [7] | [8] | [9] | [10] | [11]

COC(=O)N(OC)c1ccccc1COc1ccn(-c2ccc(Cl)cc2)n1
active: [1] 3.18 µM | [2] 3.44 µM | [4] 0.0497 µM | [5] 0.328 µM | [6] 2.16 µM | [7] 0.167 µM | [8] 2.12 µM | [9] 3.23 µM | [10] 1.55 µM | [11] 2.57 µM | SRD5A2 (gene 6716) 34.1 µM
inactive: [3] | [12] | [13]

CNC(=O)ON=CC(C)(C)SC
inactive: [1] | [2] | [3] | [4] | [5] | [6] | [7] | [8] | [9] | [10]

C=CC1(C)OC(=O)N(c2cc(Cl)cc(Cl)c2)C1=O (stereo not given)
active: [11] 19.4 µM
inactive: [1] | [2] | [3] | [4] | [5] | [6] | [8] | [9] | [10]

OC(c1ccc(Cl)cc1)(c1cncnc1)c1ccccc1Cl (stereo not given)
inactive: IYD (gene 389434)

CCOC(=O)CC(SP(=S)(OC)OC)C(=O)OCC (stereo not given)
inactive: [1] | [2] | [3] | [4] | [5] | [7] | [8] | [9] | [10]
active: [11] 2.98 µM

CCCCNC(=O)OCC#CI
active: [12] 50 µM | [13] 50 µM | SRD5A2 (gene 6716) 50 µM

CC1COC(Cn2cncn2)(c2ccc(Oc3ccc(Cl)cc3)cc2Cl)O1 (stereo not given)
inactive: IYD (gene 389434)

N#CC(CCc1ccc(Cl)cc1)(Cn1cncn1)c1ccccc1 (stereo not given)
inactive: [12] | [13] | SRD5A2 (gene 6716)

CN(C)C(=S)SSC(=S)N(C)C
active: [1] 47.3 µM | [2] 11.4 µM | [3] 58.7 µM | [4] 13.5 µM | [5] 17.7 µM | [6] 26 µM | [7] 27.5 µM | [8] 13 µM | [9] 26.1 µM | [10] 29.1 µM | [11] 0.0483 µM

CC(C)(C)c1ccc(CSc2cnn(C(C)(C)C)c(=O)c2Cl)cc1
active: [1] 3.31 µM | [6] 0.0866 µM | [17] 20.3 µM | [18] 7.5 µM | [11] 0.15 µM
not listed: IYD (gene 389434) | [12] | [13] | SRD5A2 (gene 6716) | [14] | [16]
inactive: all other assays above

Cc1ccc(-c2c(Cl)nc(C#N)n2S(=O)(=O)N(C)C)cc1
active: [1] 33.6 µM | [2] 25.9 µM | [3] 30.8 µM | [4] 31.3 µM | [5] 12.5 µM | [6] 33.9 µM | [7] 26.1 µM | [8] 33 µM | [9] 13.2 µM | [10] 11.7 µM | [11] 32.6 µM

CO/C=C(/C(=O)OC)c1ccccc1Oc1cc(Oc2ccccc2C#N)ncn1
inactive: [1] | [2] | [3] | [4] | [5] | [6] | [7] | [8] | [9] | [10]
active: [11] 18.9 µM

CCCCOC(=O)c1ccccc1C(=O)OCCCC
inactive: [1] | [2] | [3] | [4] | [5] | [8] | [9] | [10] | IYD (gene 389434) | [11]

COP(=S)(OC)Oc1nc(Cl)c(Cl)cc1Cl
inactive: [1] | [2] | [3] | [4] | [5] | [6] | [8] | [9] | [10]
active: [11] 23.9 µM

COc1ccc(C(c2ccc(OC)cc2)C(Cl)(Cl)Cl)cc1
inactive: [12] | [13] | SRD5A2 (gene 6716)
